Values joined by “and” are separate entries in the source; they are usually repeats but may differ in a detail not shown here. Equal values may be shown once. More than one record can exist for a structure, and the calls need not agree. Active and inactive are the calls of the source. How the source made its calls: active means hit-call score of the fitted dose curve at least 0.9, where 1 is the maximum; inactive means score below 0.9.
What was measured:
[1] = read-out: Cyclin Dependent Kinase Inhibitor 1A (CDKN1A), CDKN1A (gene 1026); assay: LTEA_HepaRG_CDKN1A: Life Technologies and Expression Analysis (LTEA) Assay for Cyclin Dependent Kinase Inhibitor 1A (CDKN1A) using HepaRG (AID 2283450); details: mRNA level, 48 h; actives raise or lower the signal
In short: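 Expression quantified by Fluidigm qRT-PCR with ACTB, GAPDH and POLR2A normalization, fitted bidirectionally against 0.5% DMSO. Cells: HepaRG, plated 48 h then treated 48 h in serum-free induction medium, top concentration 100 uM with half-log dilutions.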

[2] = read-out: Cyclin D1 (CCND1), CCND1 (gene 595); assay: LTEA_HepaRG_CCND1: Life Technologies and Expression Analysis (LTEA) Assay for Cyclin D1 (CCND1) using HepaRG (AID 2283451); details: mRNA level, 48 h; actives raise or lower the signal;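 on AC50: differentiated human HepaRG liver cells in serum-free induction medium; TaqMan qRT-PCR transcript level normalised to ACTB GAPDH and POLR2A housekeeping genes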
In short: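 Expression of CCND1 was quantified by qRT-PCR on Fluidigm arrays using ACTB, GAPDH and POLR2A as reference genes. HepaRG cultures, plated 48 h beforehand, were dosed for 48 h at up to 100 uM (half-log, 8 points) in 0.5% DMSO.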

[3] = read-out: catalase (CAT), CAT (gene 847); assay: LTEA_HepaRG_CAT: Life Technologies and Expression Analysis (LTEA) Assay for catalase (CAT) using HepaRG (AID 2283452); details: mRNA level, 48 h; actives raise or lower the signal;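 on AC50: TaqMan qRT-PCR signal normalized to ACTB GAPDH and POLR2A housekeeping genes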
In short: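 Differentiated HepaRG cells in serum-free induction medium were dosed 48 h in duplicate, eight half-log concentrations from 100 uM in 0.5% DMSO. Transcript measured by TaqMan qRT-PCR, normalised to ACTB/GAPDH/POLR2A, fitted bidirectionally against DMSO.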

[4] = read-out: flavin-containing dimethylaniline monooxygenases 3 (FMO3), FMO3 (gene 2328); assay: LTEA_HepaRG_FMO3: Life Technologies and Expression Analysis (LTEA) Assay for flavin-containing dimethylaniline monooxygenases 3 (FMO3) using HepaRG (AID 2283453); details: mRNA level, 48 h; actives raise or lower the signal;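 on AC50: differentiated human HepaRG liver cells in serum-free induction medium; FMO3 transcript by TaqMan qRT-PCR normalized to ACTB GAPDH and POLR2A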
In short: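 Eight-point concentration-response in serum-free HepaRG cultures (top 100 uM, 0.5% DMSO, 48 h). Read-out: FMO3 mRNA level normalized to three endogenous control genes, fitted bidirectionally versus vehicle.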

[5] = read-out: Cytochrome P450 (CYP1A1), CYP1A1 (gene 1543); assay: LTEA_HepaRG_CYP1A1: Life Technologies and Expression Analysis (LTEA) Assay for Cytochrome P450 (CYP1A1) using HepaRG (AID 2283454); details: mRNA level, 48 h; actives raise or lower the signal
In short: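 CYP1A1 transcript levels measured by Fluidigm qRT-PCR against three housekeeping genes, 48 h after chemical dosing of human HepaRG cells (highest concentration 100 uM, half-log steps, 0.5% DMSO vehicle). Gain or loss of signal fitted relative to DMSO.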

[6] = read-out: CFLAR gene, CFLAR (gene 8837); assay: LTEA_HepaRG_CFLAR: Life Technologies and Expression Analysis (LTEA) Assay for CFLAR gene using HepaRG (AID 2283455); details: mRNA level, 48 h; actives raise or lower the signal
In short: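 Gain- or loss-of-signal changes in CFLAR transcript were fitted bidirectionally relative to 0.5% DMSO. Cells (HepaRG, duplicate wells) were dosed for 48 h across eight half-log concentrations topping at 100 uM; quantitation by TaqMan qRT-PCR.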

[7] = read-out: Forkhead box O1 (FOXO1), FOXO1 (gene 2308); assay: LTEA_HepaRG_FOXO1: Life Technologies and Expression Analysis (LTEA) Assay for Forkhead box O1 (FOXO1) using HepaRG (AID 2283456); details: mRNA level, 48 h; actives raise or lower the signal
In short: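 Using one lot of HepaRG hepatic cells kept in 0.5% DMSO, the team applied test chemicals in duplicate, half-log dilutions from 100 uM, for 48 h. Expression, normalised to ACTB/GAPDH/POLR2A, was compared with vehicle in either direction.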

[8] = read-out: growth arrest and DNA damage 45 (GADD45A), GADD45A (gene 1647); assay: LTEA_HepaRG_GADD45A: Life Technologies and Expression Analysis (LTEA) Assay for growth arrest and DNA damage 45 (GADD45A) using HepaRG (AID 2283458); details: mRNA level, 48 h; actives raise or lower the signal
In short: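 HepaRG, 48 h exposure, 8 conc. (top 100 uM, half-log steps), 0.5% DMSO vehicle, duplicates. Read-out: qRT-PCR mRNA level, housekeeping-normalized (ACTB/GAPDH/POLR2A). Curves fit bidirectionally vs DMSO baseline.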

[9] = CEETOX_H295R_TESTO: CeeTox H295R High-throughput Steroidogenesis Assay for Testosterone (TESTO) (AID 2283457); details: actives raise or lower the signal;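 on AC50: cells exposed to chemicals for 48 h before medium collection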
In short: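 Testosterone secreted into the medium over 48 h by H295R cells (maximum passage 10) was quantified by LC-MS/MS after MTBE extraction. Fitted in both directions against DMSO, with concentrations diluted until MTT viability was ≥70%.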

[10] = read-out: Forkhead box O3 (FOXO3), FOXO3 (gene 2309); assay: LTEA_HepaRG_FOXO3: Life Technologies and Expression Analysis (LTEA) Assay for Forkhead box O3 (FOXO3) using HepaRG (AID 2283459); details: mRNA level, 48 h; actives raise or lower the signal
In short: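 Gene-expression endpoint: FOXO3 transcript level by qRT-PCR in HepaRG cultures treated 48 h with chemicals up to 100 uM (half-log, 0.5% DMSO vehicle).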

Measured: AC50

O=C(NC(=O)c1c(F)cccc1F)Nc1ccc(OC(F)(F)C(F)OC(F)(F)F)c(Cl)c1 (stereo unspecified)
active: [5] 21.2 µM
inactive: [1] | [2] | [3] | [4] | [6] | [7] | [8]

CCN(CC)C(=O)SCc1ccc(Cl)cc1
active: [5] 41.6 µM
inactive: [1] | [2] | [3] | [4] | [6] | [7] | [8]

CC1(C)C(C=C(Cl)Cl)C1C(=O)OC(C#N)c1ccc(F)c(Oc2ccccc2)c1 (stereo unspecified)
inactive: [1] | [2] | [3] | [4] | [6] | [7] | [8]
active: [5] 37.7 µM

O=[N+]([O-])/N=C1\NCCN1Cc1ccc(Cl)nc1
active: [1] 12.2 µM | [3] 39.8 µM | [4] 34.6 µM | [5] 9.92 µM | [6] 26.3 µM | [8] 23.6 µM
inactive: [2] | [7] | [9]

CCCN(CCC)c1c([N+](=O)[O-])cc(C(F)(F)F)cc1[N+](=O)[O-]
active: [5] 50 µM
inactive: [1] | [2] | [3] | [4] | [6] | [7] | [9] | [8]

Oc1cc(Cl)ccc1Oc1ccc(Cl)cc1Cl
inactive: [1] | [2] | [3] | [4] | [6] | [7] | [8]
active: [2] 85.2 µM | [3] 90.2 µM | [4] 85.1 µM | [5] 77.3 µM and 88.3 µM and 79.3 µM | [8] 10.1 µM

C#CCN1C(=O)COc2cc(F)c(N3C(=O)C4=C(CCCC4)C3=O)cc21
active: [5] 65.6 µM
inactive: [1] | [2] | [3] | [4] | [6] | [7] | [9] | [8]

CCC(C)Nc1c([N+](=O)[O-])cc(C(C)(C)C)cc1[N+](=O)[O-] (stereo unspecified)
active: [5] 12.9 µM
inactive: [1] | [2] | [3] | [4] | [6] | [7] | [8]

CCCN(CCOc1c(Cl)cc(Cl)cc1Cl)C(=O)n1ccnc1
active: [1] 30.5 µM | [2] 89.8 µM | [3] 32.1 µM | [4] 33 µM | [5] 2.56 µM | [6] 85.2 µM | [7] 88.7 µM | [8] 45.8 µM

O=C(O)C(F)(F)C(F)(F)C(F)(F)C(F)(F)C(F)(F)C(F)(F)C(F)(F)F
active: [3] 23.3 µM | [7] 50 µM
inactive: [1] | [2] | [3] | [4] | [5] | [6] | [7] | [8]

O=S1OCC2C(CO1)C1(Cl)C(Cl)=C(Cl)C2(Cl)C1(Cl)Cl (stereo unspecified)
active: [1] 79.1 µM | [3] 52.3 µM | [4] 83.4 µM | [5] 50 µM
inactive: [2] | [6] | [7] | [8]

CCC(C)(C)C(=O)OC1=C(c2ccc(Cl)cc2Cl)C(=O)OC12CCCCC2
inactive: [1] | [2] | [3] | [6] | [7] | [9] | [8]
active: [4] 66.4 µM | [5] 50 µM

O=[N+]([O-])c1c(Cl)c(Cl)c(Cl)c(Cl)c1Cl
inactive: [1] | [3] | [4] | [6] | [7] | [9] | [8]
active: [2] 50 µM | [5] 81.3 µM

O=S(=O)(O)C(F)(F)C(F)(F)C(F)(F)C(F)(F)C(F)(F)C(F)(F)C(F)(F)C(F)(F)F
active: [2] 18.5 µM and 22.3 µM and 12.3 µM | [3] 84 µM | [5] 22.6 µM | [6] 13.2 µM | [7] 13.3 µM
inactive: [1] | [2] | [3] | [5] | [6] | [7] | [8] | [10]

COc1nn(CSP(=S)(OC)OC)c(=O)s1
active: [5] 24.3 µM
inactive: [1] | [2] | [3] | [4] | [6] | [7] | [8]

O=C1c2ccccc2C(=O)N1SC(Cl)(Cl)Cl
inactive: [1] | [2] | [3] | [4] | [5] | [6] | [7] | [8]

CC(C)(C)C(O)/C(=C\c1ccc(Cl)cc1Cl)n1cncn1 (stereo unspecified)
inactive: [8]
active: [1] 27.5 µM | [2] 82.5 µM | [3] 27.3 µM | [4] 33.8 µM | [5] 9.3 µM | [6] 76.6 µM | [7] 89.4 µM

C[C@H]1[C@H](c2ccc(Cl)cc2)SC(=O)N1C(=O)NC1CCCCC1
inactive: [2] | [6] | [9]
active: [1] 71.6 µM | [3] 66.2 µM | [4] 75 µM | [5] 14.9 µM | [7] 83.2 µM | [8] 75.8 µM

Oc1ccc(Cl)cc1Cc1ccccc1
active: [2] 50.5 µM | [5] 84.7 µM and 81.3 µM and 84.4 µM | [6] 82.3 µM | [9] 78 µM
inactive: [1] | [2] | [3] | [4] | [6] | [7] | [8]

COP(=O)(OC)OC=C(Cl)Cl
inactive: [1] | [2] | [3] | [4] | [5] | [6] | [7] | [8]

CNC(=O)CSP(=S)(OC)OC
inactive: [1] | [2] | [3] | [4] | [6] | [7] | [8]
active: [5] 24.8 µM

CCc1ccc(C(=O)NN(C(=O)c2cc(C)cc(C)c2)C(C)(C)C)cc1
inactive: [1] | [2] | [3] | [5] | [6] | [7] | [8]
active: [4] 81.9 µM

From PubChem BioAssay (EPA / NIEHS)
